Several values for one entry are separate records, joined by “and”; a condition that tells them apart may be missing. Equal entries are not always repeated. Results filed as inconclusive are left out. Where a structure was tested more than once in an assay, its records may differ in their call. Activity calls are given as the source filed them. Unless noted, calls come from the whole dose curve; as a rule, active = well fitted curve in the direction sought with a large enough effect; inconclusive = small, poorly fitted or top-dose-only effect, or another doubt; inactive = no such curve, though single readings can be large; an effect the other way counts as inactive or inconclusive.
Tests used:
[1] = target: Guanine nucleotide-binding protein G(i) subunit alpha-1 (Homo sapiens) (UniProt P63096); experiment: qHTS Assay for Inhibitors of RGS12 GoLoco Motif Activity (Green Fluorophore) (AID 879);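 note: negative values mean loss of peptide binding seen as reduced polarization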
How it was run: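 Fluorescence polarization assay: 50 nM Gαi1 with 10 nM FITC-labeled RGS12 GoLoco peptide in 10 mM Tris pH 7.5, 150 mM NaCl, 0.1 mM GDP, 0.05% NP40, 10 min at room temperature with compound.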

[2] = target: Cytochrome P450 3A4 (Homo sapiens) (UniProt P08684); experiment: qHTS Assay for Inhibitors and Substrates of Cytochrome P450 3A4 (AID 884); note: nearly all actives have a fitted effect of over 50% in size; note: potency is the fitted concentration of half-maximal effect
How it was run: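 20 nM human CYP3A4 with 25 uM Luciferin-PPXE (at KM) in 200 mM KPO4, preincubated 10 min with compound; NADPH regeneration started a 60 min RT reaction. Luciferin detected by luminescence, normalized to 57 uM ketoconazole as full inhibition.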

[3] = target: Cytochrome P450 3A4 (Homo sapiens) (UniProt P08684); experiment: qHTS Assay for Activators of Cytochrome P450 3A4 (AID 885); note: nearly all actives have a fitted effect of over 65% in size
How it was run: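 Human CYP3A4 (20 nM) with Luciferin-PPXE at 25 uM (its KM) in 200 mM KPO4; 10 min compound preincubation, then NADPH regeneration and 60 min reaction at RT. Luciferin read by luminescence; normalized to 57 uM ketoconazole full inhibition.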

[4] = target: Cytochrome P450 2D6 (Homo sapiens) (UniProt P10635); experiment: qHTS Assay for Inhibitors and Substrates of Cytochrome P450 2D6 (AID 891); note: nearly all actives have a fitted effect of over 60% in size; note: potency is the fitted concentration of half-maximal effect
How it was run: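 Human CYP2D6 (5 nM) with 30 uM Luciferin-ME EGE (at Km) in 100 mM KPO4, compound preincubated 10 min, then NADPH regeneration system for 60 min at room temperature. Luciferin read by luminescence; normalized to 1.43 uM quinidine.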

[5] = target: Cytochrome P450 2C19 (Homo sapiens) (UniProt P33261); experiment: qHTS Assay for Inhibitors and Substrates of Cytochrome P450 2C19 (AID 899); note: nearly all actives have a fitted effect of over 60% in size; note: potency is the fitted concentration of half-maximal effect
How it was run: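 Reactions contain 5nM enzyme, 10uM Luciferin-H EGE (KM) and 50mM KPO4; compound preincubates 10 min at 37C, NADPH regeneration starts turnover for 60 min. Luminescence after detection reagent gives activity.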

[6] = target: Muscarinic acetylcholine receptor M1 (Rattus norvegicus) (UniProt P08482); experiment: qHTS Assay for Antagonists of Acetylcholine Muscarinic M1 Receptor: Kinetic Measurement of Intracellular Calcium Response (AID 943); note: nearly all actives have a fitted effect of over 75% in size; note: potency is the fitted concentration of half-maximal effect
How it was run: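 Rat M1-CHO cells, 2000/well, overnight → Fluo-4 no-wash dye with probenecid, 1 h 37C → compound 10 min, room temp → basal read 6 s → carbachol EC80 (100 nM) → 4 min kinetic read; peak/basal.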

[7] = target: Muscarinic acetylcholine receptor M1 (Rattus norvegicus) (UniProt P08482); experiment: qHTS Assay for Antagonists of Acetylcholine Muscarinic M1 Receptor: Measurement of IP-One Response (AID 944); note: nearly all actives have a fitted effect of over 75% in size; note: potency is the fitted concentration of half-maximal effect
How it was run: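 M1-CHO (rat), 2000 cells/well, overnight recovery; cpd 10 min; carbachol EC80 (200 nM), 30 min, HEPES buffer + 50 mM LiCl pH 7.4; IP-One HTRF, Ex 337, Em 620/665 nm.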

[8] = target: Cytochrome P450 2C9 (Homo sapiens) (UniProt P11712); experiment: qHTS Assay for Inhibitors and Substrates of Cytochrome P450 2C9 (AID 883); note: nearly all actives have a fitted effect of over 60% in size; note: potency is the fitted concentration of half-maximal effect
How it was run: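 Turnover of Luciferin-H (100uM, KM) by 10nM human CYP2C9 was measured over 60 min at 37C with NADPH regeneration; inhibitors and some substrates reduce luminescence. Data normalized to sulphaphenazole 57uM.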

[9] = qHTS Assay for Identification of Small Molecule Antagonists for NFkB Signaling Pathway (AID 895; active = well fitted inhibition curve with a large enough effect in the signal ratio, with a control signal flat, not every such curve was filed as active; the % refers to the signal ratio)
How it was run: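 Beta-lactamase reporter read-out (460 and 530 nm emission ratio, 405 nm excitation, 2 hrs substrate loading RT) after 5 hr stimulation with 10 pM TNF alpha in compound-treated NFkB-bla ME-180 cells in low-serum medium.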

[10] = qHTS Assay for Identification of Small Molecule Antagonists for Thrombopoietin (TPO) Signaling Pathway (AID 918); details: TPO-dependent cell signaling reporter, antagonist mode; note: potency is the fitted concentration of half-maximal effect; nearly all actives have a fitted effect of over 60% in size
How it was run: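 Ba/F3 (murine, hTPO-R, GPIIb-luc reporter); overnight IL-3 withdrawal; cpd + TPO 26 pM final (EC50); 24 h 37 C/5% CO2; Steadylite luminescence after 10 min RT.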

[11] = qHTS Assay for Identification of Small Molecule Agonists for Thrombopoietin (TPO) Signaling Pathway (AID 917); note: potency is the fitted concentration of half-maximal effect
How it was run: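 We measured Glycoprotein IIb promoter–luciferase output in IL-3-starved Ba/F3 murine cells expressing the human TPO receptor after 24 hrs at 37 C with compounds and 26 pM TPO.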

[12] = Confirmation and Secondary Assay for Modulators of Hemoglobin Beta Chain Splicing at IVS2 654 locus (AID 910);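 note: HeLa cells stably carrying EGFP split by mutant beta-globin IVS2-654 intron; per-well total GFP intensity by laser scanning cytometry after 2-day treatment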
How it was run: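 Readout: per-well total peak green fluorescence (488 nm ex, 500–520 nm em) from objects 5–250 µm, reflecting correct splicing of an EGFP-654 reporter. Compounds were applied for 2 days at 37 °C to overnight-plated HeLa EGFP-654 cells; controls were DMSO and 500 nM IVS2-654 PNA.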

[13] = Confirmation and Secondary Assay for Modulators of Hemoglobin Beta Chain Splicing at IVS2 705 locus (AID 930);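 note: HeLa cells stably expressing the EGFP-705 splicing reporter; GFP fluorescence per well restored by corrected splicing of the IVS2-705 intron in EGFP; series mostly up to about 46 µM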
How it was run: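 Fluorescence gain (488 nm laser, 500-520 nm PMT) reflects restored correct splicing of a mutant IVS2-705 intron inside EGFP in stably transfected HeLa cells after 2-day compound treatment.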

Measured: Potency

Chain of Cytochrome P450 3A4 (Homo sapiens) (P08684 whole entry, looked up): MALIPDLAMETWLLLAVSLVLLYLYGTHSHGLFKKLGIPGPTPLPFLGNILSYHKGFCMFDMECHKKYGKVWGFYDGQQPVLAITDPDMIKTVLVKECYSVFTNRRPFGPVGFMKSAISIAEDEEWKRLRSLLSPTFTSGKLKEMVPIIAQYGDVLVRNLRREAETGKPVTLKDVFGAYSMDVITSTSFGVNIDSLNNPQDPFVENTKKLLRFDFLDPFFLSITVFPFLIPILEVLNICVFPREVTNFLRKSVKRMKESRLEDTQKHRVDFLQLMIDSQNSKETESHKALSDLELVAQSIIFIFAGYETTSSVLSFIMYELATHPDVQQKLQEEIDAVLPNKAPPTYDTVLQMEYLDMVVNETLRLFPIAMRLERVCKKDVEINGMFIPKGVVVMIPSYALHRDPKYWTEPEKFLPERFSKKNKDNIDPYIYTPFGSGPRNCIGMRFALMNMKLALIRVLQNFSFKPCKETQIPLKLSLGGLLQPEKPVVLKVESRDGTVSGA
Chain of Cytochrome P450 2C9 (Homo sapiens) (P11712 whole entry, looked up): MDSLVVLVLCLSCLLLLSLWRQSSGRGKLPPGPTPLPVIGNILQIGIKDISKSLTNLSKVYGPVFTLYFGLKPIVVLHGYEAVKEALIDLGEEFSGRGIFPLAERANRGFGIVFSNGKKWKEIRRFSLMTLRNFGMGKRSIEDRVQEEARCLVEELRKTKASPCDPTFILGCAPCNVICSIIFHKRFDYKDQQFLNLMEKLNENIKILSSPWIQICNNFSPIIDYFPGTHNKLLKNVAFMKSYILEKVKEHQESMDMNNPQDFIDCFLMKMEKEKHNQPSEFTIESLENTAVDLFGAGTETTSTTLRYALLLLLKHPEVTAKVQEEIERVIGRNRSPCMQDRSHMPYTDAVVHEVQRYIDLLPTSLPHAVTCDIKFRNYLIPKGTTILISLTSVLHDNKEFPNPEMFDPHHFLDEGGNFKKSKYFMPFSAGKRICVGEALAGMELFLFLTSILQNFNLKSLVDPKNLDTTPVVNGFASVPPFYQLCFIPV
Chain of Muscarinic acetylcholine receptor M1 (Rattus norvegicus) (P08482 whole entry, looked up): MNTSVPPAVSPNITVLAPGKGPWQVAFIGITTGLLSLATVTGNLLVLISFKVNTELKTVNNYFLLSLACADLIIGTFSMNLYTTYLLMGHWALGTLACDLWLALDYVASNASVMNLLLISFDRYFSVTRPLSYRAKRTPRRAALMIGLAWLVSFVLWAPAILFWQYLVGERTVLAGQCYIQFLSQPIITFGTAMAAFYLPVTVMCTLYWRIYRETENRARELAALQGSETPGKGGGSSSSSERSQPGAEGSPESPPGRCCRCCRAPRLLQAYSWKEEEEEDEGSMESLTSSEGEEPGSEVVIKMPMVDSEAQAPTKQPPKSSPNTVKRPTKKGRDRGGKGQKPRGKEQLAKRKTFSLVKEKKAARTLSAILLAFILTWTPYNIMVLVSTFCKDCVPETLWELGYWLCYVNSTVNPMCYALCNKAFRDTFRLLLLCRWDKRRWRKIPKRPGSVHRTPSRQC
Chain of Guanine nucleotide-binding protein G(i) subunit alpha-1 (Homo sapiens) (P63096 whole entry, looked up): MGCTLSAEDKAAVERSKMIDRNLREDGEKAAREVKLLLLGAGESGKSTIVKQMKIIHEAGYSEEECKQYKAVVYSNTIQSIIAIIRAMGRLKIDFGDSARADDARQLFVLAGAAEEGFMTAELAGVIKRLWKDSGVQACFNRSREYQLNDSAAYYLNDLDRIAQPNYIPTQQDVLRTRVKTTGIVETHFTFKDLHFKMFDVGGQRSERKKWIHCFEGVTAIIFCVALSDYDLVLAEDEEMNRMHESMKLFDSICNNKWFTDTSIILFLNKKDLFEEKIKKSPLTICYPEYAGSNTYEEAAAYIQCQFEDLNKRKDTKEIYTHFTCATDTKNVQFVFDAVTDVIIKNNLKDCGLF
Chain of Cytochrome P450 2D6 (Homo sapiens) (P10635 whole entry, looked up): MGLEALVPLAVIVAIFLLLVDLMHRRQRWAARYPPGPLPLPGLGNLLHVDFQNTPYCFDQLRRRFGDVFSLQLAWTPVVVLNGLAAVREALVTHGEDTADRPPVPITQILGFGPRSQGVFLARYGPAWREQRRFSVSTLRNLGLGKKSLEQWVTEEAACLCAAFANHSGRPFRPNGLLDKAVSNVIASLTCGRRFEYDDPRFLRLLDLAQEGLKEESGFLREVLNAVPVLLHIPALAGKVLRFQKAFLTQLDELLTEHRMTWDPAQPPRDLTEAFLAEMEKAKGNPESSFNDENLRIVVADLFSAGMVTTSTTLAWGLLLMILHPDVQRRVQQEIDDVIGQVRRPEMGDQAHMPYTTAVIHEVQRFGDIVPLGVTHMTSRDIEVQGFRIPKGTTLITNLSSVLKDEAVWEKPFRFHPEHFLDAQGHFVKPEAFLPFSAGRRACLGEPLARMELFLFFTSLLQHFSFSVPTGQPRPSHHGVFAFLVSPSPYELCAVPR
Chain of Cytochrome P450 2C19 (Homo sapiens) (P33261 whole entry, looked up): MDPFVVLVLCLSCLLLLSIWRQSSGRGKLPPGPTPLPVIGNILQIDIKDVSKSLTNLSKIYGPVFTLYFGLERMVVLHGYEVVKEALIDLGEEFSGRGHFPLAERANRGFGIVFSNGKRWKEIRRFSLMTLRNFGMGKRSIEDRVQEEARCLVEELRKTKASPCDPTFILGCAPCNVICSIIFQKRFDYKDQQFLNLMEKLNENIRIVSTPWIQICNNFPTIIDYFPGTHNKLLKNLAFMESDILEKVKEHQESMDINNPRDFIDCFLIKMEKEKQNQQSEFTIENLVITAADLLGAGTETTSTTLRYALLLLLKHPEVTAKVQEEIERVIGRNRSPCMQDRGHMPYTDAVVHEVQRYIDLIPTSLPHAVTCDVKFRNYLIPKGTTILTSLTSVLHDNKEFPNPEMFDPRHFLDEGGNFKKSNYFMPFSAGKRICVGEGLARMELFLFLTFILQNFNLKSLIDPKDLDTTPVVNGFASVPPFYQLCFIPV

Fc1ccc(C(OCCCc2cnc[nH]2)c2ccc(F)cc2)cc1
active: [2] 794 nM | [4] 631 nM | [5] 4 nM | [6] 5010 nM | [7] 7940 nM
inactive: [1] | [3]

N#C/C(=C\c1c[nH]c2ccccc12)C(=O)c1ccc(O)c(O)c1
active: [2] 7940 nM
inactive: [1] | [3] | [6] | [7]

CN=c1nc(-c2ccccc2)n(-c2ccccc2)s1
active: [8] 2 µM | [5] 3160 nM | [10] 2510 nM | [7] 12600 nM
inactive: [1] | [3] | [9]

COc1cccc(C(=O)NCCN2CCN(c3ccc(Cl)cc3)CC2)c1
inactive: [1] | [3] | [9] | [11]

N#C/C(=C\c1ccc(O)c(O)c1)C(=O)NCc1ccccc1
inactive: [1] | [8] | [3] | [4] | [5] | [6]

O=C1C(SCCO)=C(SCCO)C(=O)c2ccccc21
active: [8] 12.6 µM and 5.01 µM | [4] 7940 nM | [5] 501 nM and 79.4 nM | [10] 1260 nM | [7] 10000 nM
inactive: [1] | [3] | [6]

NCCSSCCN
inactive: [1] | [2] | [9] | [12] | [13] | [7]

O=C(Nc1ccccc1)c1cc([N+](=O)[O-])ccc1Cl
inactive and 794 nM (active): [5]
inactive and 6.31 µM (active): [8]
active: [11] 1580 nM
inactive: [1] | [3] | [4] | [7]

N[C@H](CCCP(=O)(O)O)C(=O)O
inactive: [1] | [8] | [4] | [5] | [11] | [6]

Cc1cc(NC(=O)Nc2ccc3c(ccn3C)c2)sn1
active: [11] 1580 nM
inactive and 3.16 µM (active): [5]
inactive: [1] | [3] | [9] | [6]

C=C[C@H]1CN2CC[C@@H]1C[C@@H]2[C@@H](O)c1ccnc2ccc(OC)cc12
inactive: [1] | [8] | [9] | [11] | [7]

CCCn1c(=O)c2[nH]c(-c3ccc(OCC(=O)NCCN)cc3)nc2n(CCC)c1=O
active: [2] 2510 nM
inactive: [1] | [3] | [11]

O=C(O)[C@@H]1C[C@@H](C(=O)O)N1
inactive: [1] | [2] | [9] | [11] | [6] | [7]

COc1ccccc1CNCCCCCCNCCCCCCCCNCCCCCCNCc1ccccc1OC
inactive: [1] | [3] | [9]
